Assay outcomes: PubChem BioAssay, National Center for Advancing Translational Sciences (NCATS)
Shiga inhibitor – A qHTS for Small Molecule Inhibitors of Shiga Toxin. inhibition, % at 38.7 µM. 9.2% of 290,000 active. Vero cells, Shiga toxin protein synthesis inhibition reporter; in the data active = inhibition mostly above about 28%, no sharp cut-off; inactive = mostly below about 43%; also: 0% is about no effect
Sm TGR block – qHTS Assay for the Inhibitors of Schistosoma Mansoni Peroxiredoxins; purified TGR, DTNB reduction, TNB absorbance 405 nm; 3% of 360,000 active; Potency, µM (series often up to 114 µM), without a hit: at the highest dose activity change, negative = inhibition, actives largely listed as inhibitors; also: potency is read from the fitted curve at half-maximal effect; % is scaled to controls: 0 for no effect and ±100 for the full control effect; nearly all actives have a fitted effect of over 60% in size
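TGR 20 nM + NADPH 100 uM (dispensed conc.), cpd preinc 15 min RT; start with NADPH (500 uM addition) then DTNB (15 mM addition). Kinetic TNB absorbance, 405 nm filter. Four-parameter Hill fit across titration.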
Pf growth 48h – Primary qHTS for delayed death inhibitors of the malarial parasite plastid, 48 hour incubation; P. falciparum luciferase growth in erythrocytes, 48 h; Potency, µM (top dose mostly 28.7 µM), inactives show at the top dose activity change, negative = inhibition, hits mostly inhibitors; 5.9% of 310,000 active; AID 504832, 2011; also: potency is read from the fitted curve at half-maximal effect; % is scaled to controls: 0 for no effect and ±100 for the full control effect
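Erythrocytes infected with P. falciparum carrying an integrated firefly luciferase reporter (2% hematocrit, 0.1% parasitemia final) were exposed to compounds in RPMI 1640 with 0.5% Albumax at 37 C, 5% CO2. Growth inhibition was scored as reduced luminescence.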
NS1 inh – qHTS Assay for Inhibitors of Influenza NS1 Protein Function; AID 2326, 2010; Potency, µM (series often up to 46.1 µM), inactives show at the top dose activity, positive = more growth; 0.4% of 270,000 active; calls by dose curve; also: potency is read from the fitted curve at half-maximal effect; actives are rising curves; nearly all actives have a fitted effect of over 50% in size
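Growth recovery, yeast-based: influenza A NS1 expressed in S. cerevisiae causes slow growth, and suppressors are detected by OD600. The parent strain without NS1 is used as positive control.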
CHX counter – Cycloheximide Counterscreen for Small Molecule Inhibitors of Shiga Toxin | AID 2314, 2010 | cell reporter, cycloheximide protein synthesis inhibition counterscreen | 12% of 300,000 active | max response, %; in the data active = max response mostly above about 13%, no sharp cut-off; inactive = mostly below about 14%; also: read at 38.3 µM for the half of the compounds with a filed dose; 0% is about no effect
Pf growth 96h – Primary qHTS for delayed death inhibitors of the malarial parasite plastid, 96 hour incubation. P. falciparum luciferase reporter growth, 96 h. Potency, µM (top dose mostly 28.7 µM), for inactives: at the top dose activity change, negative = inhibition, most hits filed as inhibitors. 6.9% of 320,000 active; also: potency is read from the fitted curve at half-maximal effect; % is scaled to controls: 0 for no effect and ±100 for the full control effect
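Parasite growth measured via integrated firefly luciferase reporter in P. falciparum. Infected erythrocytes at 2% hematocrit, 0.05% parasitemia final were treated 96 hours at 37 C under 5% CO2, and luminescence was read.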
* marks the source's active call; other numbers are inactive results. In the library only some 21% were active in any assay of this set; here they are far more common. Unless noted, calls follow the shape of the dose curve; as a rule, active = well fitted curve in the direction sought with a large enough effect; inconclusive = small, poorly fitted or top-dose-only effect, or another doubt; inactive = no such curve, though single readings can be large; an effect the other way counts as inactive or inconclusive.

For Cc1ccc(C2=NN(S(=O)(=O)c3ccccc3)C(c3ccccc3O)C2)cc1 (stereo not given) the results were Shiga inhibitor 69*, Sm TGR block 0%, Pf growth 48h inconclusive, CHX counter 20* and Pf growth 96h inconclusive.
Screening O=C(CNC(=O)c1ccc(Cl)cc1)OCc1nc2ccccc2s1 returned Shiga inhibitor 20, Sm TGR block 8%, Pf growth 48h 38%, NS1 inh -4%, CHX counter 7 and Pf growth 96h 67%.
Nc1cc(=O)[nH]c(SCC(=O)N2N=C(c3ccc4ccccc4c3)CC2c2ccccc2)n1 (stereo not given) was read as Shiga inhibitor -5, Sm TGR block 11%, Pf growth 48h inconclusive, NS1 inh -12%, CHX counter -2 and Pf growth 96h inconclusive.
For CC(C)(C)OC(=O)N1CCC(c2c(C(=O)N3CCN(C(=O)c4ccco4)CC3)cnn2-c2cccc(Cl)c2)CC1 the results were Shiga inhibitor -8, Sm TGR block -33%, Pf growth 48h 12µM*, NS1 inh -18%, CHX counter -1 and Pf growth 96h 1%.
For CCn1ccc2c(OCC(=O)NCc3ccc(C)cc3)cccc2c1=O the results were Sm TGR block -15%.
For CN(C)c1cccc(C(=O)NCC(c2ccco2)N(C)C)c1 (stereo not given) the results were Shiga inhibitor 75*, Sm TGR block -1%, Pf growth 48h -8%, NS1 inh inconclusive, CHX counter 37* and Pf growth 96h -13%.
Screening Cc1cc(C)c2c(=O)cc(C(=O)NCCc3ccc(S(N)(=O)=O)cc3)oc2c1 returned Sm TGR block -1%.
`Cc1c(CN2CCCC(C)C2)c(O)n(CCO)c(=O)c1C#N` (stereo not given) gave Shiga inhibitor -13, Sm TGR block 0%, Pf growth 48h 5%, NS1 inh 8%, CHX counter -5 and Pf growth 96h 38%.
`O=C(CSc1nnc(-c2ccccc2)c(-c2ccccc2)n1)NCc1ccco1` gave Shiga inhibitor 0, Sm TGR block 40µM*, Pf growth 48h 10µM*, NS1 inh -8%, CHX counter 13 and Pf growth 96h -24%.
Screening O=C(/C=C/c1cccs1)N1CCOCC1 returned Shiga inhibitor 26, Sm TGR block 1%, Pf growth 48h 14%, NS1 inh 9%, CHX counter 0 and Pf growth 96h 35%.
`COc1ccc(-c2csc(Nc3ccccn3)n2)cc1OC` gave Shiga inhibitor 67*, Sm TGR block 9%, Pf growth 48h 148%, NS1 inh -4%, CHX counter 37* and Pf growth 96h inconclusive.
COC(=O)c1sccc1S(=O)(=O)N(CC(=O)NCc1ccccc1)c1ccccc1 was read as Sm TGR block -4%.
For CN(Cc1ccccc1)C(=O)CCCn1c(=O)[nH]c2cc(Cl)ccc2c1=O the results were Shiga inhibitor 17, Sm TGR block 2%, NS1 inh -3%, CHX counter -2 and Pf growth 96h 15µM*.
`O=C(CC(c1cccs1)S(=O)(=O)c1ccccc1)c1ccc(F)cc1` (stereo not given) gave Shiga inhibitor 33*, Sm TGR block 6%, Pf growth 48h 6%, NS1 inh 0%, CHX counter 52* and Pf growth 96h 13%.
Screening O=C(NCCn1cc(SCc2ccccc2F)c2ccccc21)c1cccs1 returned Sm TGR block 6%.
COCCNC(=O)c1cnc2sc(N3CCC(C)CC3)nn2c1=O was read as Sm TGR block 10%.
For Cc1ccc(NC(=O)COC(=O)Cc2ccsc2)cc1S(=O)(=O)N1CCOCC1 the results were Shiga inhibitor 12, Sm TGR block -4%, Pf growth 48h 7%, NS1 inh -10%, CHX counter -5 and Pf growth 96h -12%.
Screening O=C(Nc1ccccc1F)C(=O)c1cn(CC(=O)N2CCCCC2)c2ccccc12 returned Shiga inhibitor 54*, Sm TGR block -6%, Pf growth 48h 9%, CHX counter 33* and Pf growth 96h -11%.
`CCOc1cc(CNCCc2ccc(S(N)(=O)=O)cc2)ccc1OCc1ccccc1` gave Shiga inhibitor -19, Sm TGR block 0%, Pf growth 48h inconclusive, NS1 inh 17%, CHX counter -2 and Pf growth 96h inconclusive.
`CCCCOC(=O)c1ccc(NC(C)=O)cc1` gave Shiga inhibitor 52*, Sm TGR block -34%, Pf growth 48h 50%, NS1 inh -16%, CHX counter 13 and Pf growth 96h inconclusive.
Screening CCCCNC(=S)N/N=C/c1ccc(C)s1 returned Shiga inhibitor 61*, Sm TGR block -5%, NS1 inh -12%, CHX counter 50* and Pf growth 96h 1.7µM*.
For COc1cccc(C(=O)N2CCC(n3nccc3NC(=O)CCOc3ccccc3)CC2)c1 the results were Shiga inhibitor 28, Sm TGR block 2%, Pf growth 48h 3%, NS1 inh 0%, CHX counter 30* and Pf growth 96h inconclusive.
`COc1ccc(/C=N/NC(=O)c2nn(-c3ccc(C)c(C)c3)c(=O)c3ccccc23)cc1` gave Shiga inhibitor 14, Sm TGR block 1%, Pf growth 48h 13µM*, NS1 inh 25%, CHX counter -2 and Pf growth 96h inconclusive.
Screening CC(C)(C)c1ccc(OCc2ccc(C(=O)N/N=C/c3ccc([N+](=O)[O-])cc3)o2)cc1 returned Shiga inhibitor 58*, Sm TGR block 10%, Pf growth 48h inconclusive, NS1 inh -1%, CHX counter 24 and Pf growth 96h 59%.
`COc1ccccc1N1CCN(C(=O)C(Sc2ccccc2)c2ccccc2)CC1` (stereo not given) gave Shiga inhibitor -2, Sm TGR block 0%, Pf growth 48h 13µM*, NS1 inh -5%, CHX counter -1 and Pf growth 96h 7%.
Screening O=C(O)CCn1nc(-c2ccc(F)cc2)cc(Cc2ccccc2)c1=O returned Shiga inhibitor -3, Sm TGR block 0%, Pf growth 48h -14%, NS1 inh 8%, CHX counter -4 and Pf growth 96h inconclusive.
`CCOc1ccccc1NC(=O)c1cccc(S(=O)(=O)N(Cc2ccccc2)c2ccccc2OC)c1` gave Shiga inhibitor -10, Sm TGR block -7%, Pf growth 48h 0%, NS1 inh 1%, CHX counter -2 and Pf growth 96h 2.6µM*.
`Cc1ccc(-c2cc3c(nn2)-c2ccccc2C3=O)cc1` gave Shiga inhibitor 25*, Sm TGR block -17%, Pf growth 48h 0.52µM*, NS1 inh -10%, CHX counter 22* and Pf growth 96h 0.37µM*.
Screening CCCC(=O)N(Cc1cccnc1)c1nc2c(OC)ccc(Cl)c2s1 returned Shiga inhibitor -7, Sm TGR block 0%, Pf growth 48h inconclusive, NS1 inh 1%, CHX counter -8 and Pf growth 96h 12µM*.
